Reference: PubChem BioAssay (EPA / NIEHS)
Inconclusive results are not listed. Calls of active or inactive are those of the source. The calls were made as follows, unless noted: active = hit-call score of the fitted dose curve at least 0.9, where 1 is the maximum; inconclusive = response in the unintended direction; inactive = score below 0.9.

Columns and labels:
[1] = target: Bile acid receptor (Homo sapiens) (UniProt Q96RI1); test: ATG_IR1_CIS: Attagene CIS-FACTORIAL HepG2 Assay for human Nuclear Receptor Subfamily 1 Group H Member 4 (NR1H4), IR1 submotif (AID 2282946; active = hit-call score of the fitted dose curve at least 0.9, where 1 is the maximum; inactive = score below 0.9); conditions: IR1 reporter transcription, actives raise or lower the signal
Method in brief: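 Cells (human HepG2) carry transiently transfected cis-promoter reporter transcription units. Compounds are incubated 24 h, total RNA is reverse-transcribed and amplified, and labelled fragments are resolved by capillary electrophoresis. Curves use DMSO as baseline.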

[2] = target: Glucocorticoid receptor (Homo sapiens) (UniProt P04150); test: ATG_GR_TRANS: Attagene TRANS-FACTORIAL HepG2 Assay for human Glucocorticoid Receptor (GR) (AID 2282978); conditions: HepG2 Attagene TRANS GR reporter, mRNA transcription;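 also: activators score as hits since higher reporter transcript over DMSO is fitted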
Method in brief: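 Transient MRTU transfection of HepG2 (GAL4-UAS reporters, exogenous NR-GAL4 chimeras), 24 h dosing. Readout: reporter transcript via RT-PCR + capillary electrophoresis fluorescence. Positive direction vs DMSO baseline.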

[3] = target: Oxysterols receptor LXR-beta (Homo sapiens) (UniProt P55055); test: ATG_LXRb_TRANS: Attagene TRANS-FACTORIAL HepG2 Assay for human Liver X Receptor beta (LXRb) (AID 2282981); conditions: HepG2 Attagene TRANS GAL4-LXRb reporter, mRNA
Method in brief: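 Cells: HepG2, transiently transfected with GAL4-UAS reporter units plus LXRb-Gal4 fusion. Treatment: 24 h. Detection: reporter mRNA by RT-PCR, 6-FAM labelling, HpaI digestion, capillary electrophoresis.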

[4] = target: Retinoic acid receptor RXR-alpha (Homo sapiens) (UniProt P19793); test: ATG_RXRa_TRANS: Attagene TRANS-FACTORIAL HepG2 Assay for human Retinoid X Receptor alpha (RXRa) (AID 2283012)
Method in brief: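 HepG2 cells transiently transfected with multiplexed GAL4-UAS reporter units and chimeric NR-GAL4 fusions, dosed 24 h. Reporter mRNA measured by RT-PCR, FAM labelling, HpaI digestion and capillary electrophoresis; gain-of-signal fitted relative to DMSO baseline.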

[5] = target: human Thyroid Receptor alpha (THRa1), THRA (gene 7067) (UniProt P10827); test: ATG_THRa1_TRANS: Attagene TRANS-FACTORIAL HepG2 Assay for human Thyroid Receptor alpha (THRa1) (AID 2283014)
Method in brief: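 Measured here is mRNA from a GAL4-UAS reporter in transfected HepG2 cells carrying a Gal4-fused receptor, 24 h post-dose. DMSO served as negative control and baseline.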

[6] = target: human Vitamin D Receptor (VDR), VDR (gene 7421) (UniProt P11473); test: ATG_VDR_TRANS: Attagene TRANS-FACTORIAL HepG2 Assay for human Vitamin D Receptor (VDR) (AID 2283022)
Method in brief: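 Multiplexed TRANS reporter in HepG2; 24 h treatment; reporter mRNA by RT-PCR plus capillary electrophoresis; upregulation scored relative to DMSO.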

[7] = TOX21_p53_BLA_p3_viability: Viability Assessment in the Tox21 HCT-116 p53 Agonism Beta-lactamase Assay, Phase 3 (AID 2283593);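 also: cells exposed to compound for 16 h before reading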
Method in brief: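 Cellular ATP was quantified by CellTiter-Glo luminescence, read after 30 min at room temperature. Beforehand, HCT116 cells (4000/well) received compound 5 h post-seeding, 217-fold diluted from DMSO, then incubated 16 h at 37C.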

[8] = target: Oxysterols receptor LXR-alpha (Homo sapiens) (UniProt Q13133); test: ATG_LXRa_TRANS: Attagene TRANS-FACTORIAL HepG2 Assay for human Liver X Receptor alpha (LXRa) (AID 2282980); conditions: HepG2 Attagene TRANS reporter, LXRa transactivation
Method in brief: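 In this multiplexed TRANS system, compounds act on HepG2 cells carrying GAL4-UAS reporter units and a receptor-GAL4 fusion for 24 h. Induced reporter RNA is amplified, fluorescently labelled and sized by capillary electrophoresis, with DMSO as baseline.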

[9] = target: Nuclear receptor subfamily 4 group A member 2 (Homo sapiens) (UniProt P43354); test: ATG_NURR1_TRANS: Attagene TRANS-FACTORIAL HepG2 Assay for human Nuclear Receptor Related Protein 1 (NURR1) (AID 2282985); conditions: HepG2 Attagene TRANS reporter, mRNA readout
Method in brief: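 Cells: HepG2, transiently transfected. Exposure: 24 h. Detection: fluorescence of labelled RT-PCR products separated by capillary electrophoresis; upward fit versus DMSO.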

[10] = ATG_XTT_Cytotoxicity: Cytotoxicity Assessment in the Attagene TRANS-FACTORIAL HepG2 Assay (AID 2283584)
Method in brief: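 24 h chemical exposure of reporter-transfected HepG2; XTT signal loss vs DMSO indicates cytotoxicity.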

[11] = TOX21_p53_BLA_p4_viability: Viability Assessment in the Tox21 HCT-116 p53 Agonism Beta-lactamase Assay, Phase 4 (AID 2283597);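 also: hits lower the luminescence signal meaning cytotoxicity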
Method in brief: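 Luminescent ATP readout (CellTiter-Glo, 30 min, room temperature) in the same wells as the p53 bla ratio. HCT116 cells were treated for 16 h at 37C with DMSO-dissolved compounds.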

[12] = ACEA_ER_AUC_viability: ACEA Biosciences xCELLigence Real-Time Cell Analysis on Estrogen Receptor Agonism for Viability (AID 2283782);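 also: continuous compound exposure with impedance area under curve over 80 h; hit means loss of impedance signal meaning reduced cell growth or viability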
Method in brief: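 T-47D; phenol red-free RPMI1640 + 10% CS-FBS; 8 conc., 1:4 serial, max 100 uM final, ≤0.5% DMSO; n = 2; continuous exposure; impedance monitored to 80 h post-dose; AUC vs DMSO.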

[13] = target: Nuclear receptor subfamily 1 group I member 3 (Homo sapiens) (UniProt Q14994); test: ATG_CAR_TRANS: Attagene TRANS-FACTORIAL HepG2 Assay for human Constitutive Androstane Receptor (CAR) (AID 2282969); conditions: HepG2 Attagene TRANS-FACTORIAL CAR reporter;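 also: activators raise reporter mRNA above DMSO so AC50 marks induction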
Method in brief: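 Readout is reporter mRNA induction, quantified by fluorescent primer extension and capillary electrophoresis after RT-PCR. Cells were HepG2 transiently carrying chimeric NR-Gal4 constructs with GAL4-UAS reporters, treated for 24 h; activity scored upward from DMSO.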

[14] = target: human Peroxisome Proliferator-activated Receptor alpha (PPARa), PPARA (gene 5465) (UniProt Q07869); test: ATG_PPARa_TRANS: Attagene TRANS-FACTORIAL HepG2 Assay for human Peroxisome Proliferator-activated Receptor alpha (PPARa) (AID 2283001)
Method in brief: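 Reporter transcripts from GAL4-UAS units in transfected HepG2 were quantified 24 h after dosing. Detection used reverse transcription, PCR, fluorescent primer extension and capillary electrophoresis, with DMSO as baseline.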

[15] = target: human RAR-related Orphan Receptor gamma (RORg), RORC (gene 6097) (UniProt P51449); test: ATG_RORg_TRANS: Attagene TRANS-FACTORIAL HepG2 Assay for human RAR-related Orphan Receptor gamma (RORg) (AID 2283011)
Method in brief: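 Chimeric RORg-Gal4 transactivation in transfected HepG2; 24 h exposure; RT-PCR/capillary electrophoresis readout of reporter mRNA, DMSO baseline.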

[16] = target: human RAR-related Orphan Receptor beta (RORb), RORB (gene 6096) (UniProt Q92753); test: ATG_RORb_TRANS: Attagene TRANS-FACTORIAL HepG2 Assay for human RAR-related Orphan Receptor beta (RORb) (AID 2283010)
Method in brief: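 HepG2 cells were transiently transfected with multiplexed GAL4-UAS reporter units expressing chimeric nuclear receptor–GAL4 proteins, then dosed for 24 h. Reporter mRNA was quantified by RT-PCR with fluorescent labelling and capillary electrophoresis; gain of signal was fitted relative to DMSO.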

[17] = CCTE_Harrill_HTTr_Viability_MCF7: CCTE's 6-hour Cell Viability Assessment for the High-Throughput Transcriptomics (HTTr) Platform, in MCF-7 cells cultured in DMEM + 10% fetal bovine serum, Harrill Lab (AID 2284010; active = hit-call score of the fitted dose curve at least 0.9, where 1 is the maximum; inactive = score below 0.9)
Method in brief: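 Membrane integrity was scored by high-content imaging of propidium iodide dye exclusion after a 6 h exposure across an eight-point dilution series. Data were fitted bidirectionally relative to DMSO as negative control and baseline.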

[18] = CCTE_Harrill_HTTr_Apoptosis_MCF7: CCTE's 6-hour Apoptosis Assessment for the High-Throughput Transcriptomics (HTTr) Platform, in MCF-7 cells cultured in DMEM + 10% fetal bovine serum, Harrill Lab (AID 2284011; active = hit-call score of the fitted dose curve at least 0.9, where 1 is the maximum; inactive = score below 0.9)
Method in brief: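 Apoptosis in MCF-7 cells grown in DMEM with 10% fetal bovine serum was scored after a six hour exposure by high content imaging of caspase-3/7 activation (CellEvent Caspase 3/7 Green), with DMSO serving as negative control and baseline.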

[19] = target: Peroxisome proliferator-activated receptor gamma (Homo sapiens) (UniProt P37231); test: ATG_PPARg_TRANS: Attagene TRANS-FACTORIAL HepG2 Assay for human Peroxisome Proliferator-activated Receptor-gamma (PPARg) (AID 2283007)
Method in brief: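 Read-out: reporter mRNA induction, detected by fluorescence after RT-PCR and capillary electrophoresis. Transiently transfected human HepG2 liver cells carrying a chimeric NR-Gal4 construct were dosed for 24 h; activity was fitted upward relative to DMSO.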

[20] = ATG_PPRE_CIS: Attagene CIS-FACTORIAL HepG2 Assay for human Peroxisome Proliferator-activated Response Element (PPRE) (AID 2282958; active = hit-call score of the fitted dose curve at least 0.9, where 1 is the maximum; inactive = score below 0.9); conditions: HepG2 PPRE cis-element reporter, Attagene transcription factor profiling; actives raise or lower the signal
Method in brief: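 Read-out: fluorescent reporter mRNA fragments resolved by capillary electrophoresis after RT-PCR. HepG2 cells carried transiently transfected PPRE-driven cis reporter constructs and were dosed for 24 h; gain or loss of signal fitted relative to DMSO.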

Measured: AC50

Bile acid receptor (Homo sapiens), sequence (Q96RI1 whole entry, looked up, the tested form may be a part): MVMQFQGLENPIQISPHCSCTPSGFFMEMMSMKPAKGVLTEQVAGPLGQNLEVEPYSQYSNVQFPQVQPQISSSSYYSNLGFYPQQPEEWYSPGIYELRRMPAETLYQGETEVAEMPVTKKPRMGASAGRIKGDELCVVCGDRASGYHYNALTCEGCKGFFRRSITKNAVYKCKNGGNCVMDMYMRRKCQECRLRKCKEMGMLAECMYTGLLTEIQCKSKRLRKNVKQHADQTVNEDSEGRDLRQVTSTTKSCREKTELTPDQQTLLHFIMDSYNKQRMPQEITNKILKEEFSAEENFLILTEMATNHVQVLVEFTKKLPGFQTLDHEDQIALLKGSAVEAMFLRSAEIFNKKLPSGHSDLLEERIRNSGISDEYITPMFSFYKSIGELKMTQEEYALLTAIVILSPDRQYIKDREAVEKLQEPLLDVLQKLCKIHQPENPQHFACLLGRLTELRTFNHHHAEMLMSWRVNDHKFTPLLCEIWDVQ
human Vitamin D Receptor (VDR), VDR (gene 7421), sequence (P11473 whole entry, looked up): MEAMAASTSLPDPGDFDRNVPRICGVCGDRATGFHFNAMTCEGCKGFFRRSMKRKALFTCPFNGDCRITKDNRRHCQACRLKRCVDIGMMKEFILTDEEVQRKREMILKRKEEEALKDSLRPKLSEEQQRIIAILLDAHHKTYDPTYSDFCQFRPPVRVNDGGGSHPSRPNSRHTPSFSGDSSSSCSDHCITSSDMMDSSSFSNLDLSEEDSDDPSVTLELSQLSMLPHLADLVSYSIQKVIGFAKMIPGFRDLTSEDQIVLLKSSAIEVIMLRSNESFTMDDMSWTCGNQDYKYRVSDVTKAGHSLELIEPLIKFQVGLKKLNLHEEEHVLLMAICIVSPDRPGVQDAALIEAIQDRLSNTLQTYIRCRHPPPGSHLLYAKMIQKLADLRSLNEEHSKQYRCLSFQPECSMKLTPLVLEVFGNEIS
Oxysterols receptor LXR-alpha (Homo sapiens), sequence (Q13133 whole entry, looked up, the tested form may be a part): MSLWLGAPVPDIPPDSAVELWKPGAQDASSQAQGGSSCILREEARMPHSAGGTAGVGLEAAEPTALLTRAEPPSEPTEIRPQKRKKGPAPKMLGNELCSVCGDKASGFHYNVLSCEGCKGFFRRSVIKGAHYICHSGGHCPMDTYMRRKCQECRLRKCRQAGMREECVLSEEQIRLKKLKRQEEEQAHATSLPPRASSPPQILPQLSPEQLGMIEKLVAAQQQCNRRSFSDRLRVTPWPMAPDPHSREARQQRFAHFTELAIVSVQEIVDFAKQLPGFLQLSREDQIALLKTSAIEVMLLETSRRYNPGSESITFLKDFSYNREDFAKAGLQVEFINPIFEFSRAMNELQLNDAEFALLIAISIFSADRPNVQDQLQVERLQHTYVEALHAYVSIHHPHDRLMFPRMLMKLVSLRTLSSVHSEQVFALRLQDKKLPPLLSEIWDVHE
Peroxisome proliferator-activated receptor gamma (Homo sapiens), sequence (P37231 whole entry, looked up, the tested form may be a part): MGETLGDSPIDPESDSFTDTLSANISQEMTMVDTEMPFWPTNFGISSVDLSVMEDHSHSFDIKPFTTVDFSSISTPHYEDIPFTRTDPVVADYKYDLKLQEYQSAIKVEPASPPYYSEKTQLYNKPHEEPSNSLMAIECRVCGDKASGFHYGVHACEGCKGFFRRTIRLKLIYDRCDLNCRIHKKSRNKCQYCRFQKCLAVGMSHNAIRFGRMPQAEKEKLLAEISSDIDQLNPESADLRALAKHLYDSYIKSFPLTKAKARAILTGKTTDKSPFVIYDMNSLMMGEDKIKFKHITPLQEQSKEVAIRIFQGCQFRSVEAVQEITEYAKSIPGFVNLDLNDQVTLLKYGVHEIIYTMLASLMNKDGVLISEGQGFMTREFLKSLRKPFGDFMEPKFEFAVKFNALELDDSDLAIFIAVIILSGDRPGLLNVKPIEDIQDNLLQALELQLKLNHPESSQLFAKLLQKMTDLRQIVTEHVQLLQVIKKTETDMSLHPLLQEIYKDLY
Retinoic acid receptor RXR-alpha (Homo sapiens), sequence (P19793 whole entry, looked up, the tested form may be a part): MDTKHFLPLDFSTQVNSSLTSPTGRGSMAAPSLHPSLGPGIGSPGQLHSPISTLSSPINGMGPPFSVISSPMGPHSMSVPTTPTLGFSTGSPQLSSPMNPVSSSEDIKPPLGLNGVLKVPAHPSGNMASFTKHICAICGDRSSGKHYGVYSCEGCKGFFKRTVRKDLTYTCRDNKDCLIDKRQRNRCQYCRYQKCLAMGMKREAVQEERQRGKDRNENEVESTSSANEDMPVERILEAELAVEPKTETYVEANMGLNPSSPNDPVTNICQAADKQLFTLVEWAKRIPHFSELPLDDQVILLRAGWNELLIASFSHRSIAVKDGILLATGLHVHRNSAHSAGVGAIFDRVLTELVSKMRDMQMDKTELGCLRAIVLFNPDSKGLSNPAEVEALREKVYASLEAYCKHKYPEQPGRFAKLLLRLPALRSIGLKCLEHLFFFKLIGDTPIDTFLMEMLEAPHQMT
human RAR-related Orphan Receptor beta (RORb), RORB (gene 6096), sequence (Q92753 whole entry, looked up, the tested form may be a part): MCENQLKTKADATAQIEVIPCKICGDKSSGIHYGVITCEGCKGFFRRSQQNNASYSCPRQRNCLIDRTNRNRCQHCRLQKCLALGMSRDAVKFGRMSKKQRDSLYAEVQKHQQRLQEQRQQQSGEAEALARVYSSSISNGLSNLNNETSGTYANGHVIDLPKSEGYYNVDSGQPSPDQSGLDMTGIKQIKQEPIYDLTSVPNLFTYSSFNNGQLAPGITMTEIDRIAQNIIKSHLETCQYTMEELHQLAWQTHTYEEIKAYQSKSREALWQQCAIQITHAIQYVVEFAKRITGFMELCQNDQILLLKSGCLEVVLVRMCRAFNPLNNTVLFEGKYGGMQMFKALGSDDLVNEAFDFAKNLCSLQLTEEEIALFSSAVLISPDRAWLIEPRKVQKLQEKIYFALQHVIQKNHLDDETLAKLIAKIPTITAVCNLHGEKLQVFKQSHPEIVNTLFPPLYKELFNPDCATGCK
Nuclear receptor subfamily 1 group I member 3 (Homo sapiens), sequence (Q14994 whole entry, looked up, the tested form may be a part): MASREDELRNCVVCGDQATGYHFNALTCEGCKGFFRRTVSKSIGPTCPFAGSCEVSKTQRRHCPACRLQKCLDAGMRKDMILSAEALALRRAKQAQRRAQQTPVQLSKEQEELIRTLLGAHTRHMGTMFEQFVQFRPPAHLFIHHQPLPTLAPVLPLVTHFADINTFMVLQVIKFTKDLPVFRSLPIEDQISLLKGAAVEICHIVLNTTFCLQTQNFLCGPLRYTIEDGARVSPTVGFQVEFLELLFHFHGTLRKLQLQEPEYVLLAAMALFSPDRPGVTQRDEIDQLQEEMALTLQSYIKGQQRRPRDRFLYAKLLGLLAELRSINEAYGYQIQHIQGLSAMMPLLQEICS
human Peroxisome Proliferator-activated Receptor alpha (PPARa), PPARA (gene 5465), sequence (Q07869 whole entry, looked up, the tested form may be a part): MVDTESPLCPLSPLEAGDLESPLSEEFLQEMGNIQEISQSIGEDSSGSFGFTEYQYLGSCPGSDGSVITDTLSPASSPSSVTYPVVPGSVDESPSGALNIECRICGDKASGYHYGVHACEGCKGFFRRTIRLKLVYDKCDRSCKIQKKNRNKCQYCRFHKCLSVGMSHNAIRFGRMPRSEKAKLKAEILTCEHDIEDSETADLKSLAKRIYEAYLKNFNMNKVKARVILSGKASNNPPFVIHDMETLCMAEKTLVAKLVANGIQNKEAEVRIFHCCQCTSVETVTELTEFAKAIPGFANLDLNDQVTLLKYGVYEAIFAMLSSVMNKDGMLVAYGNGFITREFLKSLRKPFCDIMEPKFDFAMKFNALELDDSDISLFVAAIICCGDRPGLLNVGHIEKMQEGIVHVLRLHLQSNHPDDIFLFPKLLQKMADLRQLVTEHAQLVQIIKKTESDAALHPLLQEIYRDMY
human RAR-related Orphan Receptor gamma (RORg), RORC (gene 6097), sequence (P51449 whole entry, looked up, the tested form may be a part): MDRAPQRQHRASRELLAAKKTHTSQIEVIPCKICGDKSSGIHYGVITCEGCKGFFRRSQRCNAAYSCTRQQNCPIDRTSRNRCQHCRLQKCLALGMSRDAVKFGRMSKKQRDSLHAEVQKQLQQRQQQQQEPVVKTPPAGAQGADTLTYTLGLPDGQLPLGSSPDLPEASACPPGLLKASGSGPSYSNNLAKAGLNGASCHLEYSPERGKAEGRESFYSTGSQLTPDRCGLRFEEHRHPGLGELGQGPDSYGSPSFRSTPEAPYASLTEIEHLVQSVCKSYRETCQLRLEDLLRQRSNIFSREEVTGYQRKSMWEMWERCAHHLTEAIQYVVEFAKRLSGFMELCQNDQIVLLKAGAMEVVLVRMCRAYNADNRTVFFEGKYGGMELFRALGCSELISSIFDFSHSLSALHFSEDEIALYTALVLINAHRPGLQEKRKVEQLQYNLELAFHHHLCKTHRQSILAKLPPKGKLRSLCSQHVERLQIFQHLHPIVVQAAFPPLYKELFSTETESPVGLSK
Glucocorticoid receptor (Homo sapiens), sequence (P04150 whole entry, looked up, the tested form may be a part): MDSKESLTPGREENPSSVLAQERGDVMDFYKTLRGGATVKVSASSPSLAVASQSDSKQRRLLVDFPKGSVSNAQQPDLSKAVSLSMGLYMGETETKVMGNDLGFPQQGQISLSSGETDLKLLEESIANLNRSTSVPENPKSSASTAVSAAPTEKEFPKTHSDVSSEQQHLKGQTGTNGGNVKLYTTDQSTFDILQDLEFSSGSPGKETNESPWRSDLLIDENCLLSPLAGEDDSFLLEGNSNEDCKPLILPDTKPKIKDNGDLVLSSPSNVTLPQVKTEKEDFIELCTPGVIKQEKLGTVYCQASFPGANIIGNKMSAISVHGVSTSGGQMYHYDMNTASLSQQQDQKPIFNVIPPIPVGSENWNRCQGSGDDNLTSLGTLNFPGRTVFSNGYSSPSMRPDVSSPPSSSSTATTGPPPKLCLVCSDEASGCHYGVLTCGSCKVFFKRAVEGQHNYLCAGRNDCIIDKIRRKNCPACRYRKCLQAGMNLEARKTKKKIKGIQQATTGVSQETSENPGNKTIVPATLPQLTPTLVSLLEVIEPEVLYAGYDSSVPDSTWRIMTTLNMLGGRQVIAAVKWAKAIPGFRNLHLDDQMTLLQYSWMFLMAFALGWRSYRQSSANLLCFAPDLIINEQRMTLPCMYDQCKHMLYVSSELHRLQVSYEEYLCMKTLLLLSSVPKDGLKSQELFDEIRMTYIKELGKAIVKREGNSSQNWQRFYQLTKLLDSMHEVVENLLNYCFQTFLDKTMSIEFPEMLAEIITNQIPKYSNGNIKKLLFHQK

O=C1NC(=O)[C@@H]2CC=CC[C@H]12
inactive: [1] | [2] | [3] | [4] | [5] | [6] | [7]

O=C1CCCCCCCCCCCCCC1
active: [9] 25.7 µM
inactive: [2] | [8] | [3] | [6] | [10] | [7] | [11] | [12]

CN1CCCC1
not listed: [2] | [6] | [11] | [16] | [17] | [18] | [19] | [20]
inactive: all other assays above

C=CC(C)(CCC=C(C)C)OC(=O)c1ccccc1 (stereo not given)
active: [12] 72.6 µM
inactive: [1] | [2] | [9] | [4] | [5] | [10] | [7]

CCOC(=O)CC(=O)OCC
inactive: [1] | [2] | [14] | [16] | [15] | [5] | [6] | [7] | [17] | [18]

O=C1NC(=O)C2CC=CCC12 (stereo not given)
inactive: [1] | [3] | [6] | [10] | [7] | [11] | [12]

CCCCOC(=O)COc1ccc(Cl)cc1Cl
active: [1] 24.4 µM
inactive: [13] | [19] | [16] | [6] | [10] | [11] | [12]

CCCCCCC1CCC(=O)O1 (stereo not given)
inactive: [20] | [8] | [3] | [9] | [14] | [19] | [4] | [6] | [12]

CCOc1ccc2c(c1)C(C)CC(C)(C)N2 (stereo not given)
inactive: [1] | [20] | [13] | [3] | [9] | [19] | [6]
active: [8] 14.5 µM

O=[N+]([O-])c1ccccc1C(F)(F)F
inactive: [20] | [13] | [19] | [16] | [15] | [6] | [10] | [7] | [11]

CCCCNC(N)=O
not listed: [4] | [8] | [9] | [10] | [12] | [15] | [17] | [18]
inactive: all other assays above

O=C(c1ccccc1)c1ccccc1O
inactive: [13] | [2] | [14] | [19] | [4] | [6] | [10]
active: [12] 76.9 µM
